Screening results (PubChem BioAssay)
Most compounds without a hit are left out; they make up all but 14% or so of the library.
Pf growth 48h – Primary qHTS for delayed death inhibitors of the malarial parasite plastid, 48 hour incubation. P. falciparum luciferase growth in erythrocytes, 48 h. Potency, µM (top dose mostly 28.7 µM), without a hit: top-dose activity change, negative = inhibition, hits mostly inhibitors. 310,000 tested, 5.9% active; note: potency is the fitted concentration of half-maximal effect
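Firefly luciferase activity from engineered P. falciparum reports growth; inhibitors lower the luminescent signal. Cultures contained 2% hematocrit erythrocytes at 0.1% final parasitemia.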
LASV entry inh – qHTS for Inhibitors of binding or entry into cells for Lassa Virus | Potency, µM (highest dose often 37.9 µM), without a hit: top-dose activity change, negative = inhibition, hits mostly inhibitors | Lassa virus pseudotype entry inhibition, cell reporter | 300,000 tested, 1.2% active; calls by dose curve; tested in HEK293 cells; note: potency is the fitted concentration of half-maximal effect; nearly all actives have a fitted effect of over 50% in size
HCMV inh – qHTS Assay for inhibitors of the human cytomegalovirus (HCMV); HFF cells, HCMV-luciferase reporter, 72 h; active compounds read low; activity change, negative = inhibition, % at 57.5 µM; 410,000 tested, 4.5% active; in the data active = activity change below about -60%; inconclusive = no clear call, values can overlap the other calls; inactive = above about -39%
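Luciferase read-out from HCMV-luciferase-infected HFFs (MOI 1 PFU/cell) 72 h post infection at 37C; compounds added after 16 h cell attachment; activity normalized between buffer-only basal and Salinomycin (10uM) inhibitor controls.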
Pf growth 96h – Primary qHTS for delayed death inhibitors of the malarial parasite plastid, 96 hour incubation. 320,000 tested, 6.9% active. AID 504834, 2011. P. falciparum luciferase reporter growth, 96 h. Potency, µM (highest dose often 28.7 µM), inactives show at the top dose activity change, negative = inhibition, most hits filed as inhibitors; note: potency is the fitted concentration of half-maximal effect
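P. falciparum expressing integrated firefly luciferase, in erythrocytes at 2% hematocrit, 0.05% parasitemia, incubated with compounds 96 h at 37 C, 5% CO2. Growth inhibition read as loss of luminescence; two-generation exposure targets delayed-death apicoplast inhibitors.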
HCV inhibitor – qHTS Assay for Inhibitors of Hepatitis C Virus (HCV) | Potency, µM (doses to about 41.8 µM), without a hit: at the highest dose activity change, negative = inhibition, hits mostly inhibitors | AID 651820, 2012 | Huh7.5.1 HCVcc-Cre infection, luciferase reporter, 44 h | 340,000 tested, 3.4% active; note: potency is the fitted concentration of half-maximal effect
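Antiviral activity was scored by luciferase reporter output from cells infected with HCVcc-Cre (~0.5 moi) in presence of compound, 44 h infection period, cells seeded 1,000/well 4 h prior.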
MARV entry inh – qHTS for inhibitors of binding or entry into cells for Marburg Virus; Marburg virus pseudotyped entry inhibition, cell reporter; Potency, µM (highest dose often 37.8 µM), without a hit: at the top dose activity change, negative = inhibition, usual class: inhibitors; 300,000 tested, 1.8% active; AID 540276, 2011; calls by dose curve; tested in HEK293 cells; note: potency is the fitted concentration of half-maximal effect
* marks the source's active call; other numbers are inactive results; ? = inconclusive; . = not tested or not shown; [ ] = another dose, or the depositor's remark. Unless noted, calls come from the whole dose curve; as a rule, active = well fitted inhibition curve with a large enough effect; inconclusive = small, poorly fitted or top-dose-only effect, or another doubt; inactive = no such curve, though single readings can be large or run the other way. % is set by controls: 0 for no effect and ±100 for the full control effect.

SMILES	Pf growth 48h	LASV entry inh	HCMV inh	Pf growth 96h	HCV inhibitor	MARV entry inh
CCOC(=O)CCN1C(=O)[C@H]2[C@H]3[C@H](O)[C@H](O)C/C(=N\OCc4ccccc4)[C@@H]3CC[C@H]2C1=O	.	.	.	.	.	-7%[14.2 µM]
CC(=O)C1=C(C)Nc2ncnn2C1c1cccc(OCc2ccccc2)c1 (stereo not drawn)	10µM*	.	8	0%	1%	.
COc1cc(CC(=O)O)c([N+](=O)[O-])cc1OC	2%	.	?	26%	-5%	.
CN(c1ccccc1)S(=O)(=O)c1cccc(NC(=O)CC(C)(C)C)c1	-17%	?	-2	12µM*	?	?
O=c1oc2ccc(Cl)cc2nc1/C=C(\O)c1ccco1	?	-25%	-19	15µM*	-22%	5%
CCN(CC)CCNC(=O)c1cn(CC)c2ccc(S(=O)(=O)N3CCc4ccccc4C3)cc2c1=O	?	18%[46.1 µM]	-5	1µM*	?	?
COc1ccc2c(c1OC)C(=O)OC2C1c2cc3c(cc2CCN1C)OCO3 (stereo not drawn)	13%	17%	26	12µM*	12%	?
Cc1cccc(NC(=O)c2nc[nH]c2C(=O)NCc2ccccc2)c1	-1%	.	-61*	?	?	.
CC(Oc1cc2oc(=O)c3c(c2cc1Cl)CCC3)C(=O)NC1CC(C)(C)NC(C)(C)C1 (stereo not drawn)	13µM*	.	-10	?	?	.
COCOCCn1cc(CN2CCS(=O)(=O)N(Cc3ccc(-c4cccc(CO)c4)cc3)C(C(C)C)C2=O)nn1 (stereo not drawn)	.	.	-1	.	.	.
Cc1ccc(C)c(N2CCN(CCCNC(=O)c3ccc4nc(C(C)C)oc4c3)CC2)c1	.	?	-39	.	.	.
CCc1cccc2c1NC(=O)C2(O)N1CCCC(C)C1 (stereo not drawn)	?	10%	1	92%	12%	13%
CC(=O)c1c(C(C)=O)c(C)n(Cc2ccc(Cl)cc2)c1C	.	-21%	-71*	1.5µM*	?	?
COC(=O)c1[nH]c2ccc(C)cc2c1NC(=O)C(C)N1CCN(C2CCCCC2)CC1 (stereo not drawn)	?	21%	-9	10µM*	9%	?
O=C(Cn1nc(N2CCN(c3ccccc3)CC2)ccc1=O)NCc1cccc(Cl)c1	.	2%[46.1 µM]	-21	.	.	.
COc1cc(/C=N/NC(=O)CCNC(=O)c2ccccc2Cl)ccc1O	80%	4%	70	6%	4%	12%
O=C(CN1CCN(c2ccccc2O)CC1)Nc1ccc2c(c1)OCCCO2	13µM*	.	-13	15%	-19%	.
COc1cc(/C=N/NC(=O)Cc2ccc(Br)cc2)cc(OC)c1O	0%	.	-18	12µM*	?	-10%[46.1 µM]
CC(=O)Nc1ccc(CN(C)c2c(C)nc3ccc(C(=O)Nc4ccc(Cl)c(Cl)c4)cn23)cc1	.	.	22	.	.	.
COc1ccc(N2CCN(C(=O)C3CCCN(S(=O)(=O)c4ccc(F)cc4)C3)CC2)cc1 (stereo not drawn)	?	-19%	?	-31%	?	-10%
O=C(NCc1ccc(Cl)c(Cl)c1)c1cc(C2CCCCN2C(=O)CCc2ccccc2)on1 (stereo not drawn)	.	.	16	.	.	.
O=C(O)C[C@H]1SC(=Nc2cccc(C(F)(F)F)c2)NC1=O	.	.	.	.	.	-22%[46.1 µM]
OC(c1ccccc1)c1nc(-c2cccc(C(F)(F)F)c2)cs1 (stereo not drawn)	.	.	4	.	.	.
COc1ccc(CN(C)CC(=O)Nc2ccccc2C(F)(F)F)c(OC)c1	10%	1%	-22	62%	33%	2%
COCC(=O)N1CCC(Oc2ccc(C(=O)N(C)C3CCCCC3)cc2)CC1	5%	.	-9	-19%	4%	.
SMILES	Pf growth 48h	LASV entry inh	HCMV inh	Pf growth 96h	HCV inhibitor	MARV entry inh
COc1cc(C2CC(=O)Nc3c2c(=O)n(C)c2ncnn32)cc(OC)c1OC (stereo not drawn)	.	23%[46.1 µM]	6	.	.	-26%[46.1 µM]
COC(=O)[C@]1(S(=O)(=O)c2ccccc2)CC(=O)N(Cc2ccccc2)[C@@H]1c1ccccc1	.	.	-1	.	.	.
CCN(C(=O)c1nn(-c2ccc(C)cc2)c(=O)c2c1c1ccccc1n2C)c1ccc(F)cc1	.	29%[46.1 µM]	-5	.	.	-2%[46.1 µM]
COC(=O)c1[nH]c2cc(OC)c(OC)cc2c1NC(=O)CN1CCN(Cc2ccccc2)CC1	?	.	.	?	.	3%
CCOc1ccc(Cn2ccnc2)cc1[N+](=O)[O-]	6%	-6%	25	-6%	3%	?
Cc1ccc(C(=O)NCCN2C3=NC[C@H](C)N3C[C@H]2Cc2ccc(O)cc2)cc1Br	?	.	-21	13µM*	4%	.
CN1/C(=C\C=C2/C(=O)Oc3ccccc3C2=O)C(C)(C)c2ccccc21	12µM*	?	-17	?	-4%	-2%
Cc1cc(C)c(NC(=O)Cn2nc3c(cc2=O)CCCC3)c(C)c1	.	-5%[46.1 µM]	13	.	.	.
COc1ccccc1NC(=O)C1=C(C)NC2=C(C(=O)CC(c3ccc(OC)c(OC)c3)C2)C1c1coc2ccccc2c1=O (stereo not drawn)	12µM*	?	-28	0%	29%	0%
COc1ccc(S(=O)(=O)N2CCN(c3cc(-c4ccccc4)nc4ncnn34)CC2)cc1	-18%	?	-73*	24%	10µM*	?
Cc1cnc(NC(=O)C(C)(C)n2cc(-c3ccc4c(c3)OCCO4)cn2)s1	.	.	13	.	.	.
COc1cn(CC(=O)Nc2ccc(C)cc2C)c(CN2CCCCC2)cc1=O	.	-4%[46.1 µM]	19	.	.	.
COC(=O)c1ccc(CNC(=O)/C=C/[C@H]2O[C@@H](n3cc(C)c(=O)[nH]c3=O)C[C@@H]2O)cc1	.	.	38	.	.	.
C/C(Cl)=C\Cn1c(N2CCCC2)nc2c1c(=O)[nH]c(=O)n2C	-23%	5%	-89*	-20%	-7%	-23%
COc1ccc(N2CC(NC(=O)COc3ccc4ccccc4c3)CC2=O)cc1 (stereo not drawn)	.	-16%[46.1 µM]	13	.	.	.
O=C(C[n+]1cc(-c2ccccc2)n2c1CCC2)Nc1nc(-c2ccc(F)cc2)cs1	?	14%	8	10µM*	0.71µM*	?
OC[C@H]1OC(O)[C@H](O)[C@@H](O)[C@H]1O (stereo partly drawn)	1%	.	-61*	6%	-15%	.
